Screening results deposited in PubChem BioAssay by Buhrlage Lab, Dana-Farber Cancer Institute and Novartis Institutes for BioMedical Research (Cambridge, Mass).
OTUD3 block: human OTUD3 deubiquitinase inhibition. purified OTUD3, Ub-rhodamine fluorescence, 2 h. inhibition, % at 25 µM. AID 1645858. actives 0.7% (n = 47,000)
USP10 inh: blocks human USP10 ubiquitin-rhodamine cleavage. purified USP10, Ub-rhodamine fluorescence, 60 min. inhibition, % at 20 µM. Q14694. actives 1.1% (n = 47,000). AID 1645856
Target sequence (Q14694 whole entry, looked up): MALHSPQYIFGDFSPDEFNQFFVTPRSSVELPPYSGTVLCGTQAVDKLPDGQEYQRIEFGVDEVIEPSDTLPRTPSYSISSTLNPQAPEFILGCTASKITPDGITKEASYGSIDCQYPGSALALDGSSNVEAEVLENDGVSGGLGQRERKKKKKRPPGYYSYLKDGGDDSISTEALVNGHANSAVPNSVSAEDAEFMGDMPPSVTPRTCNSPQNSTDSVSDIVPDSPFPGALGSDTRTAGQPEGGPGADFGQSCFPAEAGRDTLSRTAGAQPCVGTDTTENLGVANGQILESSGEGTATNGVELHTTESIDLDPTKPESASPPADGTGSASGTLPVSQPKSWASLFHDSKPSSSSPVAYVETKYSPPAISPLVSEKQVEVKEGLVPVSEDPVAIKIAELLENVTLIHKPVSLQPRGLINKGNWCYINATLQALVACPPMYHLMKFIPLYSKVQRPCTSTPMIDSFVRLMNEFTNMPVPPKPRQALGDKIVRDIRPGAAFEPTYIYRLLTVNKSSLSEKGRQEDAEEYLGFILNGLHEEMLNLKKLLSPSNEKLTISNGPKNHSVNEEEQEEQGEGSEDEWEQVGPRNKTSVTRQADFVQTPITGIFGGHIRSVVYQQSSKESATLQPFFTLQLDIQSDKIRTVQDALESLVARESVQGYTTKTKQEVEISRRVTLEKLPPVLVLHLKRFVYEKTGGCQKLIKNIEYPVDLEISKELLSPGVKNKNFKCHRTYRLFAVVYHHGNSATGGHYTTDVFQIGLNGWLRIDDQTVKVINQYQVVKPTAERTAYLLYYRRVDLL
USP8 block: blocks human USP8 ubiquitin-rhodamine cleavage; P40818; inhibition, % at 20 µM; purified USP8, Ub-rhodamine cleavage fluorescence, 30 min; actives 4.2% (n = 47,000)
UCHL1 block: human UCHL1 deubiquitinase inhibition | P09936 | purified UCHL1, Ub-rhodamine cleavage fluorescence | inhibition, % at 20 µM | actives 0.2% (n = 47,000)
USP7 block: inhibitors of human USP7 deubiquitinase | purified USP7, Ub-rhodamine cleavage fluorescence | inhibition, % at 20 µM | actives 0.3% (n = 47,000) | AID 1645854 | Q93009
Numbers without * were called inactive; · = no result given. Hits are enriched below; roughly 5% of the tested compounds scored in any of these assays. Cut-off read from the data, not from the text of the source: active = inhibition above about 30%; inactive = the rest.

SMILES	OTUD3 block	USP10 inh	USP8 block	UCHL1 block	USP7 block
O=C(c1ccc(OCC2CCN(C(=O)c3c(F)cccc3F)CC2)cc1)N1CCOCC1	-1	-1	-3	0	0
Cc1ccccc1C(=O)N1CC(C(=O)NC2CCCC2)C2(CCOCC2)C1 (stereo not drawn)	0	0	4	0	1
NC(=O)c1nc(-c2ccc(OCc3ccccc3)cc2)nc2c1[nH]c(=O)n2-c1ccc2c(c1)OCO2	3	3	49*	0	11
O=C(NCc1ccc2c(c1)OCO2)c1[nH]nc2c1CCc1ccccc1-2	7	6	41*	2	0
COc1cccc(C(=O)Nc2nc(-c3ccco3)c(-c3ccco3)s2)c1	25	-8	62*	52*	50*
O=C(Oc1ccccc1Br)c1ccc(Cl)c(S(=O)(=O)N2CCCCC2)c1	1	9	31*	3	5
Cc1ccc(NC(=O)CSc2ncnc3c2sc2nc(-c4ccccc4)c4c(c23)CCC4)cc1	-14	-5	-11	-9	-3
O=C(Cn1c(=O)c2ccccc2c2ccccc21)Nc1ccc2c(c1)OCO2	33*	42*	87*	9	27
O=C(CCc1c[nH]c2ccccc12)OCC(=O)c1cc2c3c(c1)CC(=O)N3CCC2	0	17	32*	14	·
COc1ccc2c(c1)c(=O)c(C(=O)c1ccc(Cl)cc1)cn2CC(=O)Nc1ccc(Cl)cc1	-21	-2	16	-4	0
Cc1cc(C(=O)N2CCOC3(CC=CCN(CCc4ccccc4)C3=O)C2)n2nccc2n1 (stereo not drawn)	76*	0	17	3	2
CC(C)(C)c1nn(-c2ccc(Cl)cc2)c2[nH]c(=O)c(CNCc3ccco3)cc12	-68	7	66*	5	-63
COc1cc(NC(=O)CSCC(=O)N(C)c2ccccc2)c(Cl)cc1Cl	4	1	3	5	-61
CN1C(=O)OC[C@@H]2CCN(Cc3ccc(N4CCOCC4)cc3)C[C@H]21	8	1	10	0	5
COc1cccc(/C=C2\C(=O)N(c3cccc(C)c3)C(=O)c3ccccc32)c1	-5	-7	66*	-8	-10
N#Cc1cc2c([nH]c1=O)CC(c1ccccc1)C/C2=N\Nc1ccccc1 (stereo not drawn)	-10	-2	51*	4	-15
O=c1c2ccccc2oc2nc(-c3cccs3)n(-c3ccccc3)c(=O)c12	-3	22	98*	49*	80*
COc1cc(OC)c(-c2csnn2)cc1OC	-9	0	-42	-2	0
COc1ccccc1CNC(=O)C1c2ccccc2C(=O)N1c1ccc(F)cc1 (stereo not drawn)	4	4	10	5	-8
CC1(C(=O)NCc2ccc(F)cc2)Cn2nc(-c3ccco3)cc2C(=O)N1c1ccc2c(c1)OCCO2 (stereo not drawn)	0	12	61*	7	-9
CC1(C)CCCC2=C1CC(C)(C)C(N(C(=O)/C=C/C(=O)O)c1ccccc1)C2 (stereo not drawn)	41*	34*	59*	0	1
Cc1ccc(-n2nnnc2-c2cnc3cc(Cl)ccc3c2N)cc1	7	15	44*	7	18
O=C(c1cc(Cl)nc2ccccc12)N1CCc2ccccc2C1	0	6	33*	0	-12
O=S(=O)(Nc1ccc(-c2nnc(-c3ccccc3)o2)cc1)c1ccccc1F	0	16	5	5	11
O=C(NCc1ccccc1Cl)C1CCN(c2ccc(-c3ccccc3)nn2)CC1	10	30*	47*	-1	9
SMILES	OTUD3 block	USP10 inh	USP8 block	UCHL1 block	USP7 block
O=C(Nc1ccc(F)cc1F)c1cc(-c2ccccn2)n[nH]1	-3	13	52*	5	12
CCOC(=O)N1CCN(C(=O)c2cn(CC)c3ccc(S(=O)(=O)N4CCc5ccccc5C4)cc3c2=O)CC1	3	0	46*	1	0
CC(=O)N(O)CCC[C@@H]1NC(=O)[C@H](CCCN(O)C(C)=O)NC1=O	9	4	3	3	8
COc1ccc(CCNC(=O)Cc2cc(-c3ccc(F)cc3F)on2)cc1OC	-5	-6	22	-6	-4
CCN(C(=O)Cc1c(C)nc(-c2ncccn2)[nH]c1=O)c1ccccc1	14	0	-277	2	0
O=C(Cn1ccc2ccn(Cc3ccccc3)c2c1=O)Nc1cccc(F)c1	4	9	32*	-1	6
O=C(Cn1c(=O)n(CC(=O)NC2CCCC2)c(=O)c2ccccc21)Nc1cc(Cl)ccc1Cl	28	19	32*	4	9
O=C1Cc2cc(S(=O)(=O)N3CCC([C@@H]4NC(=O)N[C@H]5OCCC[C@H]54)CC3)ccc2N1	7	-4	43*	2	-4
COc1ccc(NC(=O)CN2CC(C)Sc3ccccc32)cc1 (stereo not drawn)	-2	-4	44*	1	2
Cc1c(C(=O)OCC(=O)Nc2ccc3c(c2)OCO3)oc2ccc(Br)cc12	0	35*	-26	0	3
CCc1nc(-c2cc(C(=O)NCc3ccccn3)c3ccccn23)cs1	-147	-1	-116	-23	-31
O=c1c(-c2ccc(O)cc2)coc2cc(O)cc(O)c12	-10	2	6	-2	2
COC(=O)c1cccc(S(=O)(=O)N(CCO)Cc2cc3c(C)cc(C)cc3[nH]c2=O)c1	-11	-4	-14	-6	-4
COc1ccc(NS(=O)(=O)c2ccc(C(=O)Nc3cccc(C(C)=O)c3)cc2)cc1	-8	-1	-1	3	0
O=C(NCCC1=CCCCC1)c1cc2c(s1)CS(=O)(=O)C2	3	-1	-2	1	-2
CC1CCN(c2ccc3nnc(CCC(=O)NC4CCCC4)n3n2)CC1	9	0	18	-1	0
COc1cc(O)c2c(c1O)C(=O)c1cc(C)ncc1C2=O	-17	0	-8	1	-4
Cc1n[nH]c(C)c1CC(=O)NCc1nnc(-c2nccc3ccccc23)o1	10	-1	33*	2	4
O=C(Nc1ccc(Oc2ccccc2)cc1)c1c(F)cccc1Cl	8	8	-112	5	3
CCOc1cc(CNC(=O)Cc2c(C)n[nH]c2C)ccc1OC	0	-1	-4	1	2
CC1CCCCN1c1nc(F)c2c(c1F)S(=O)(=O)CCN2Cc1ccccc1 (stereo not drawn)	7	-4	89*	5	-3
CCOC(=O)N1CCC(NC(=O)CCn2c(=S)oc3ccccc32)CC1	21	7	-9	-4	2
COc1ccc(CC(=O)NCC(=O)N2CCC3(CC2)NCCc2[nH]cnc23)cc1	-50	-6	34*	-1	0
O[C@H]1[C@H](O)[C@H](Oc2ccccc2)CC[C@H]1NCc1cccnc1	8	4	0	1	1
O=C(NC1CCCCCC1)c1cccc(S(=O)(=O)Nc2cc(C(F)(F)F)ccc2Cl)c1	6	53*	26	6	2
